Experiment [1] has as its target RecQ-like DNA helicase BLM (Homo sapiens) (UniProt P54132). Briefly: qHTS Validation Assay for Inhibitors of Bloom's syndrome helicase (BLM) (AID 2364). Further: potency means the concentration at half of the fitted maximal effect. A digest of the protocol: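 BLM 50 nM in 25 mM Tris-HCl pH 8.0, 5 mM NaCl, 2 mM MgCl2, 1 mM DTT, 0.01% Tween-20, 2.5 ug/ml poly(dI-dC); 15 min cpd preinc, RT. Start: 200 nM forked DNA + 2 mM ATP (final). TAMRA read, 2 reads 2 h apart.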
For orientation: Quantitative high-throughput screening tests each substance at several concentrations.

The target of experiment [2] is Endonuclease 4 (Escherichia coli (strain K12)) (UniProt P0A6C1). Briefly: Counterscreen for APE1 Inhibitors: qHTS Assay for Inhibitors of Endonuclease IV (AID 2565). A digest of the protocol: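 Measured as reaction progress, the fluorescence gain between first and third kinetic reads after adding 50 nM TAMRA/BHQ-2 THF duplex to 2 nM enzyme preincubated 15 min with compound; 2 mM MgCl2, pH 7.5.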
In general terms: A counterscreen serves to expose hits that act by an unwanted route or on another target.

A short description of experiment [3]: Cytometric Cell-Based qHTS for Inhibitors of the mTORC1 Signaling Pathway in MEF (Tsc2-/-, p53-/-) Cells (AID 2660). Further: potency means the concentration at half of the fitted maximal effect. The procedure, abridged:
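Immunofluorescence qHTS of rpS6 Ser235/236 phosphorylation: MEFs (Tsc2-/-, p53-/-) treated 24 h, 37 C, in DMEM + 10% FBS. Alexa-488 signal normalized to PI count, referenced to rapamycin (7.5 nM) and DMSO; PI cell number recorded for viability.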

A short description of experiment [4]: High Content Imaging Cell-Based qHTS for Inhibitors of the mTORC1 Signaling Pathway in MEF (Tsc2-/-, p53-/-) Cells (AID 2666).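 Further: percent of cells scored positive for phospho-rpS6 Ser235/236 immunostaining by imaging.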 Further: potency means the concentration at half of the fitted maximal effect. The procedure, abridged:
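Inhibition of rpS6 phosphorylation is measured by immunofluorescence imaging in empty-vector Tsc2-/-, p53-/- mouse embryonic fibroblasts after 24 hrs compound exposure at 37 degree Celsius. Results are reported as % positive cells per well.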

Experiment [5] can be described thus: High Content Imaging Cell-Based qHTS for Inhibitors of the mTORC1 Signaling Pathway in MEF Cells (AID 2667). Further: potency means the concentration at half of the fitted maximal effect. A digest of the protocol: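 Fixed-cell imaging of phospho-S6 (Ser235/236, Alexa-488) after 24 hrs of compound treatment at 37 degree Celsius. Signal was normalized to Hoechst, and thresholds from the highest and lowest wells split cells into % active versus % non-active.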

Experiment [6] can be described thus: Validation screen for small molecules that induce DNA re-replication in MCF 10A normal breast cells (AID 463097). Further: nearly all actives have a fitted effect of over 60% in size. Further: potency means the concentration at half of the fitted maximal effect. The procedure, abridged:
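MCF 10A cells exposed to compound 48 hr at 37 C, 5% CO2, then Hoechst-stained 40 min. Laser-scanning imaging of nuclear DNA content (405 nm ex, 500-530 nm em); re-replication scored as rise in nuclei with elevated fluorescence intensity.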

For experiment [7], the target named is Tumor susceptibility gene 101 protein (Homo sapiens) (UniProt Q99816). Briefly: qHTS Validation Assay for Iinhibitors of HIV-1 Budding by Blocking the Interaction of PTAP/TSG101 (AID 485342; calls by dose curve). A digest of the protocol:
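Tsg101 binding domain (10 uM) with FITC-labeled PTAP peptide (50 nM) in HEPES pH 7.5 buffer, 20 min at r.t. with compounds. Binding measured by fluorescence polarization.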

Experiment [8] addresses Beta-2 adrenergic receptor (Homo sapiens) (UniProt P07550). Briefly: qHTS validation assay of beta-arrestin-biased ligands of beta2-adrenergic receptor (AID 485366). A digest of the protocol: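 Agonism was measured as beta-arrestin recruitment to recombinant beta2-AR, releasing tTA to drive luciferase. Cells were exposed for 18 hr at 37 degrees C to a series up to 46 microM. %Activity from corrected luminescence gave concentration-response curves.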

For experiment [9], the target named is ATP-dependent 6-phosphofructokinase (Trypanosoma brucei brucei) (UniProt O15648). Briefly: qHTS Validation Assay to Find Inhibitors of T. brucei phosphofructokinase (AID 485368). The procedure, abridged: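 ADP-Glo luminescence, two-step: residual ATP depleted, then ADP converted to ATP for luciferase. Enzyme 1.25 nM, F6P 0.5 mM, ATP 0.1 mM, pH 8.0 TEA buffer, 45 min RT. Curves fitted and classed by quality and efficacy.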
Chain of ATP-dependent 6-phosphofructokinase (Trypanosoma brucei brucei) (O15648 whole entry, looked up): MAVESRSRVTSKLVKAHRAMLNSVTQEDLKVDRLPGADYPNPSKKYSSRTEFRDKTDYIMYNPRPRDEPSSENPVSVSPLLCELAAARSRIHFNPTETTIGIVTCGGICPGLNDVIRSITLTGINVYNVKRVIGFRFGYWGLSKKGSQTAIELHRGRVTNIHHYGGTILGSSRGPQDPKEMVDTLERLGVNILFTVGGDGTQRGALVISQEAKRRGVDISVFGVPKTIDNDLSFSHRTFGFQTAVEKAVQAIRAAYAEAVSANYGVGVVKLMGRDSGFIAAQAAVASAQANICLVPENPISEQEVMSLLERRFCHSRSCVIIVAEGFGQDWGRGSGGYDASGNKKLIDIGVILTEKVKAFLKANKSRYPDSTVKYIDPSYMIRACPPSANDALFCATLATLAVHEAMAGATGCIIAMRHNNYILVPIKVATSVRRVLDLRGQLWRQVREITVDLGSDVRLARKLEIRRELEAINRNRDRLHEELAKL

Experiment [10] in a line: Quantitative high throughput screen for delayed death inhibitors of the malarial parasite plastid, 96 hour incubation (AID 488745). Further: nearly all actives have a fitted effect of over 70% in size. Further: potency means the concentration at half of the fitted maximal effect. A digest of the protocol: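 Two-generation (96 h) exposure of luciferase-reporter P. falciparum in erythrocytes, 2% hematocrit, 0.1% parasitemia final, 37 C, 5% CO2, RPMI 1640 with 0.5% Albumax. Growth inhibition scored by reduced luminescence.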

Experiment [11] in a line: Quantitative high throughput screen for delayed death inhibitors of the malarial parasite plastid, 48 hour incubation (AID 488752). Further: nearly all actives have a fitted effect of over 65% in size. Further: potency means the concentration at half of the fitted maximal effect. The procedure, abridged:
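Cultures: infected erythrocytes at final 2% hematocrit and 0.1% parasitemia in Albumax-supplemented RPMI. Parasites express integrated firefly luciferase. Incubation with compound lasts 48 h before luminescent detection of remaining reporter activity.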

Experiment [12] deals with Thioredoxin reductase 1, cytoplasmic (Rattus norvegicus) (UniProt O89049). Briefly: qHTS Assay for Inhibitors of Mammalian Selenoprotein Thioredoxin Reductase 1 (TrxR1) (AID 488773). Further: nearly all actives have a fitted effect of over 40% in size. Further: potency means the concentration at half of the fitted maximal effect. Particulars: Potency: inhibition. The procedure, abridged: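 Inhibition is scored from the loss of NADPH fluorescence between first and last reads of an 8-min kinetic run. Selenite (400 uM) was the substrate, added after 15 min compound preincubation at room temperature.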
Chain of Thioredoxin reductase 1, cytoplasmic (Rattus norvegicus) (O89049 whole entry, looked up): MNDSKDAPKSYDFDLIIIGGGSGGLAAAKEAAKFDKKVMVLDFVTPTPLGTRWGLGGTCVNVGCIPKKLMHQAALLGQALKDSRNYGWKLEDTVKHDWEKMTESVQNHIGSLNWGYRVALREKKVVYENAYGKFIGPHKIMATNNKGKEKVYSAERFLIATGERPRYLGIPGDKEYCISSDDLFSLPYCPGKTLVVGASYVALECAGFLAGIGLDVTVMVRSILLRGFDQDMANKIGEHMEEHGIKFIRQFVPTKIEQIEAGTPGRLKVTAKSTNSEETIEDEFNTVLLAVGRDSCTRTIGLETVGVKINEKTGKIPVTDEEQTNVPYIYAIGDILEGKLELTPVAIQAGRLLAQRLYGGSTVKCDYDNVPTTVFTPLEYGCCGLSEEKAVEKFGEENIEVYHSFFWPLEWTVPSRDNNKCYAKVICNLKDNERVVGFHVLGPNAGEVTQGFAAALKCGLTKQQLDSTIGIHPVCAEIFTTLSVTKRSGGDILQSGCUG

In experiment [13] the target is M-phase phosphoprotein 8 (Homo sapiens) (UniProt Q99549). Briefly: qHTS Validation Assay for Inhibitors for MPP8 Chromodomain Interactions with Methylated Histone Tails (AID 488949). Further: nearly all actives have a fitted effect of over 55% in size. Further: potency means the concentration at half of the fitted maximal effect. The procedure, abridged: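 MPP8 (50 nM) was pre-bound to 50 nM biotinylated H3(1-18)K9me3 peptide in PBS pH 7.4 with 0.01% Tween-20. Compounds were then added for 30 min at room temperature, and complex disruption was read by AlphaScreen with streptavidin donor and nickel-chelate acceptor beads.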
Chain of M-phase phosphoprotein 8 (Homo sapiens) (Q99549 whole entry, looked up): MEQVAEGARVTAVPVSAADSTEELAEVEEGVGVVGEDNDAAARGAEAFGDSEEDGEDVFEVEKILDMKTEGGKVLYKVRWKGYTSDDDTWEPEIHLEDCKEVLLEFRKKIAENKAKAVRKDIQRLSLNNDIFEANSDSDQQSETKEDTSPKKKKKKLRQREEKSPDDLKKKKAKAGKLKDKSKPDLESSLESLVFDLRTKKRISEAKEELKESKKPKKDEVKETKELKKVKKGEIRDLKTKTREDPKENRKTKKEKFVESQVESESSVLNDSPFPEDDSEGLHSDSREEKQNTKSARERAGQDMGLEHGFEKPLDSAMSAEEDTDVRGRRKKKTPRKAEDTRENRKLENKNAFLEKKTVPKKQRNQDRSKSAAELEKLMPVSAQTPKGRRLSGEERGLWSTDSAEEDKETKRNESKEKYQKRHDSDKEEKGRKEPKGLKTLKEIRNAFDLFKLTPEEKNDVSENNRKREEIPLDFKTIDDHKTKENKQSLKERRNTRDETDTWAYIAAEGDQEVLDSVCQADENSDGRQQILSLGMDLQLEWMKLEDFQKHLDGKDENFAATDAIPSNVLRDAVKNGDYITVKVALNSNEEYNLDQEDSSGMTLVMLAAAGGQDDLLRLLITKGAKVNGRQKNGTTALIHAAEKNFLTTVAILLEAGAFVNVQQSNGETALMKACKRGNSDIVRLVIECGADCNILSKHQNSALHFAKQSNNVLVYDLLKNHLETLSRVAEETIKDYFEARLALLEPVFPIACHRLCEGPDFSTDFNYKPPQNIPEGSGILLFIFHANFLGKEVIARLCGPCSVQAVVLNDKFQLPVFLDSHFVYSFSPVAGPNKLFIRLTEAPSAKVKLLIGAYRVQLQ

Experiment [14] addresses Ferritin light chain (Equus caballus) (UniProt P02791). Briefly: qHTS Validation Assay for Identification of Novel General Anesthetics (AID 2323). Further: series mostly up to about 77 µM. A digest of the protocol:
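Horse-spleen apoferritin (10 uM) in PBS with 50% saturated 1-aminoanthracene; compounds pin-transferred, 10 min at room temperature. Fluorescence read at 380/535 nm, normalized to free 1-AMA and 1-AMA/apoferritin values; four-parameter Hill fit.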

For experiment [15], the target named is ATP-dependent DNA helicase Q1 (Homo sapiens) (UniProt P46063). Briefly: qHTS Validation Assay for Inhibitors of RecQ-Like Dna Helicase 1 (RECQ1) (AID 2353). A digest of the protocol: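 RECQ1T1 50 nM; forked duplex (20 bp + 30-nt ss tails) 200 nM, ATP 2 mM final; pH 8.0, 2 mM MgCl2, 2.5 ug/ml poly(dI-dC); 15 min compound preincubation; discontinuous kinetic read over 2 h at RT.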
Chain of ATP-dependent DNA helicase Q1 (Homo sapiens) (P46063 whole entry, looked up): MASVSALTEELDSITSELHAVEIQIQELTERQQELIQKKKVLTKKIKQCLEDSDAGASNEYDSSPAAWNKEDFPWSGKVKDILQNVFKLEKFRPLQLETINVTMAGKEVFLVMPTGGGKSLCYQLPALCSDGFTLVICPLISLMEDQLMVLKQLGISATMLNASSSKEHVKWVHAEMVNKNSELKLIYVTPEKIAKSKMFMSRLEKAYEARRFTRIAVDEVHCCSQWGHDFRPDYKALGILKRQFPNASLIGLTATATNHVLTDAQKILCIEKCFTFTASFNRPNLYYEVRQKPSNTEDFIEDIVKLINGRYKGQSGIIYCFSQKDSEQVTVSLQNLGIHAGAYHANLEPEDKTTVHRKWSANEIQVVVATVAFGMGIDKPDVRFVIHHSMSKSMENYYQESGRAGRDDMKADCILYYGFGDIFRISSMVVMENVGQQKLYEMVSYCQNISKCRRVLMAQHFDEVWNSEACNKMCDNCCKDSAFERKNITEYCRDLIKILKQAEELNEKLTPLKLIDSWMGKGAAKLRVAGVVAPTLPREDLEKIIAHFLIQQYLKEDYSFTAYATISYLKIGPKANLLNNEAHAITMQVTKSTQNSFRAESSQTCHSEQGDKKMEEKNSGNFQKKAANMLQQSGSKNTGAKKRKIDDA

Experiment [16] addresses Ubiquitin carboxyl-terminal hydrolase 2 (Homo sapiens) (UniProt O75604). Briefly: qHTS Validation Assay for Inhibitors of Ubiquitin-specific Protease USP2a Using CHOP2 as the Reporter (AID 463106). A digest of the protocol:
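Inhibition is expressed relative to NEM as the full-inhibition control, with concentration-response curves classed by fit quality, magnitude and activity. Enzyme (USP2 core, 10nM) meets 25nM Ub-CHOP2 after compound preincubation; readings are taken at 60min.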

Experiment [17] has as its target Thioredoxin reductase 1, cytoplasmic (Rattus norvegicus) (UniProt O89049). Briefly: qHTS Assay for Substrates of Mammalian Selenoprotein Thioredoxin Reductase 1 (TrxR1) (AID 488772).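 Further: series mostly up to about 57 µM; a drop in NADPH fluorescence below the no-compound background marks a TrxR1 substrate.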 The procedure, abridged: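 In this dual-purpose format, potential substrates are identified from the first fluorescence read after selenite addition, not from the 8-minute delta. Rat enzyme is preincubated with NADPH and then with compound at ~22 deg C.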

The target in experiment [18] is Flap endonuclease 1 (Homo sapiens) (UniProt P39748). Briefly: qHTS Validation Assay for the Inhibitors of Human Flap endonuclease 1 (FEN1) (AID 488816). Further: potency means the concentration at half of the fitted maximal effect. A digest of the protocol: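 Steps: add FEN1 (10 nM reagent) or buffer only; pin compounds; hold 15 min at room temperature; start with substrate, 50 nM final; read at 0 and 15 min; correct, normalize and fit a four-parameter Hill curve.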
Chain of Flap endonuclease 1 (Homo sapiens) (P39748 whole entry, looked up): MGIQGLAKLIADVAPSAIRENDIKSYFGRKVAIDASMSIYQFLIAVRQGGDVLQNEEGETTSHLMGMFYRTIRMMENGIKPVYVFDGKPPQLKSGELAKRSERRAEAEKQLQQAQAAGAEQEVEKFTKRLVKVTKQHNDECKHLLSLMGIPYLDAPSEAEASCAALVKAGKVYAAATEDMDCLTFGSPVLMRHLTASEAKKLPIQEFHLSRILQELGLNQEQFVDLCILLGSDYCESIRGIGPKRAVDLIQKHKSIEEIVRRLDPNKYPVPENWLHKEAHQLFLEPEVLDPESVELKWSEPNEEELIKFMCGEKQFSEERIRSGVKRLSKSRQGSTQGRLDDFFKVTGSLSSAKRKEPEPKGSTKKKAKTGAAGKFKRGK

Experiment [19] is described as follows: Cytometry Cell-Based qHTS for Inhibitors of the mTORC1 Signaling Pathway in MEF cells (AID 2668). Further: potency means the concentration at half of the fitted maximal effect. A digest of the protocol: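 MEFs (Tsc2-/-, p53-/- stably expressing WT Tsc2) treated 24 h at 37 degree Celsius, fixed, stained with Alexa-488 anti-phospho-rpS6 Ser235/236 and propidium iodide; Acumen laser scanning. Reported as % positive cells, phospho-S6 normalized to PI.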

Structures are written as SMILES. Inconclusive results are not listed. Some compounds were tested as several samples or in several runs, with calls that do not always agree. The list shows a part of the results. Active and inactive are the calls of the source. Unless noted, the call rests on the fitted dose curve; in most records, active means well fitted curve in the direction sought with a large enough effect; inconclusive means small, poorly fitted or top-dose-only effect, or another doubt; inactive means no such curve, though single readings can be large; an effect the other way counts as inactive or inconclusive.

Chain of Beta-2 adrenergic receptor (Homo sapiens) (P07550 whole entry, looked up): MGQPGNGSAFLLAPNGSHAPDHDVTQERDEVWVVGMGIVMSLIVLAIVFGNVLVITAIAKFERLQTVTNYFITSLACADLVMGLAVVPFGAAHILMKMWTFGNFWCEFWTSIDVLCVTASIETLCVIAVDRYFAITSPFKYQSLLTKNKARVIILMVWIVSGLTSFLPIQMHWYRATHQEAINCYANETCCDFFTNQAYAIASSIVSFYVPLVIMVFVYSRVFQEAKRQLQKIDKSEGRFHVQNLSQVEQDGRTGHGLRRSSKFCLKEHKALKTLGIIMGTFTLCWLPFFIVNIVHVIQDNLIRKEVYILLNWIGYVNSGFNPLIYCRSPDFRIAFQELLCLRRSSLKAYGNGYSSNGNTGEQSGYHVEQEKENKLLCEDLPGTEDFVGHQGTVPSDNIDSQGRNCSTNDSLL
Chain of Ubiquitin carboxyl-terminal hydrolase 2 (Homo sapiens) (O75604 whole entry, looked up): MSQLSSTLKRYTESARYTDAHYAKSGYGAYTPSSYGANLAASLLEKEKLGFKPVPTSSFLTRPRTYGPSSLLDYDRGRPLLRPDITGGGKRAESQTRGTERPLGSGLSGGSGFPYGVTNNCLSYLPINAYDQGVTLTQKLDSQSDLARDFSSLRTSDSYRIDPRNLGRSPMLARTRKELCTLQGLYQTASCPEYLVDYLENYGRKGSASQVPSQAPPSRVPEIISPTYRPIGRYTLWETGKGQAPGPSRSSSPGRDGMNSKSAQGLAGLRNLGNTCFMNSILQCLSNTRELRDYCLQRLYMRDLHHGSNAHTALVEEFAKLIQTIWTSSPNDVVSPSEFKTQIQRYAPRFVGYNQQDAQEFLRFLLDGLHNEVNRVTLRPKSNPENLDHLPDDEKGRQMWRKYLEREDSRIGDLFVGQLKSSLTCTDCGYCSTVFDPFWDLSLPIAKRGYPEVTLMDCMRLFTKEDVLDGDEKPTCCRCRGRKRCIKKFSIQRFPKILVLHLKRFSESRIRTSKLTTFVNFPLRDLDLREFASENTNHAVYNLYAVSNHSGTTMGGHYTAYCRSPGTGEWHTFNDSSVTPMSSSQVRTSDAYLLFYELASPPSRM
Chain of Tumor susceptibility gene 101 protein (Homo sapiens) (Q99816 whole entry, looked up, the tested form may be a part): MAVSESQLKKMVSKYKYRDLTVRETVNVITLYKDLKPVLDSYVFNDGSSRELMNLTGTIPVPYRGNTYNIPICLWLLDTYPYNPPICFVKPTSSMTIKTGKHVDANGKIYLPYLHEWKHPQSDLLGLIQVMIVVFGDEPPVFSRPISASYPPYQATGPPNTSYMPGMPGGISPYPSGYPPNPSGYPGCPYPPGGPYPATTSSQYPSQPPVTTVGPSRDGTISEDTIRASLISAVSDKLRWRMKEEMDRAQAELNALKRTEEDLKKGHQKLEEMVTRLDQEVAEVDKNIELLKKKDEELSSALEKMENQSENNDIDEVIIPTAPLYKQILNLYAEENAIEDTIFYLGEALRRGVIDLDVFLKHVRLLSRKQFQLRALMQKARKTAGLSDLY

Consider `CC(C)c1ccc2c(c1)c(SC(C)(C)C)c(CC(C)(C)C(=O)O)n2Cc1ccc(Cl)cc1`, for which the Potency is 28.2 µM (active) in experiment [1], 10 µM (active) in [6], 7.38 µM (active) in [10] and 13.1 µM (active) in [11]. Further, the compound was classed as inactive in experiment [2], in experiment [7] and in experiment [8]. Further, the Potency entry in experiment [3], in experiment [4], in experiment [5], in experiment [9], in [12] and in experiment [13] was “inactive” throughout.
As to `CC(=O)O[C@H]1C(=O)[C@@]2(C)C([C@H](OC(=O)c3ccccc3)[C@]3(O)C[C@H](OC(=O)[C@H](O)[C@@H](NC(=O)c4ccccc4)c4ccccc4)C(C)=C1C3(C)C)[C@]1(OC(C)=O)CO[C@@H]1C[C@@H]2O` (some centres not stated), the Potency entry in experiment [14], in experiment [15], in experiment [3], in experiment [4], in experiment [9] and in experiment [12] was “inactive” each time. In addition, the Potency result in [18] and in experiment [13] was “inactive” throughout. The Potency in experiment [6] was 0.0224 µM (active); in [10], 0.117 µM (active); in experiment [11], 0.117 µM (active). The compound was called inactive in experiment [16], in experiment [7], in [8] and in experiment [17].
In the case of `O=C1c2c(O)cc(O)cc2OC(c2ccc(O)c(O)c2)C1O` (configuration not stated), the Potency entry in [15], in experiment [3], in experiment [4], in experiment [5], in experiment [19] and in experiment [11] was “inactive” each time. The Potency result in experiment [13] is “inactive”. For the same compound, the compound was called inactive in experiment [16], in experiment [7], in [8] and in experiment [17]. The Potency was 8.44 µM (active) in experiment [12] and 2.67 µM (active) in experiment [18].
Consider `Cc1cccc(C#Cc2ccccc2)n1`, for which the Potency entry in experiment [15], in experiment [3], in [4], in [5], in [19] and in [6] was “inactive” throughout. Also, the Potency entry in experiment [12], in experiment [18] and in experiment [13] was “inactive” each time. The compound was called inactive in experiment [16], in experiment [7] and in experiment [17].
Regarding `Nc1nc(OCc2ccccc2)c2[nH]cnc2n1`, the Potency result in [14], in experiment [15], in experiment [3], in experiment [4], in [5] and in [19] was “inactive” in each case. Besides, the Potency result in [6], in [10], in experiment [11], in experiment [12], in experiment [18] and in [13] was “inactive” in each case. Besides, the call in experiment [16], in experiment [7], in [8] and in [17] was inactive.
Take `Oc1ccc(-c2nc(-c3ccc(F)cc3)c(-c3ccncc3)[nH]2)cc1`: the Potency entry in experiment [14], in experiment [15], in experiment [3], in experiment [4], in experiment [5] and in [19] was “inactive” throughout. The Potency result in [9], in experiment [10], in [11], in experiment [12] and in experiment [18] was “inactive” in each case. In addition, the call in [16], in [7], in [8] and in [17] was inactive. Moreover, the Potency in [13] is 31.6 µM (active) and inactive.
With `O=c1cc(N2CCOCC2)oc2c(-c3ccccc3)cccc12`, the Potency entry in [14], in experiment [15], in experiment [11], in [12], in experiment [18] and in [13] was “inactive” in each case. The Potency was 3.69 µM (active) in experiment [3], 9.27 µM (active) in [4], 0.414 µM (active) in experiment [5] and 4.65 µM (active) in [19]. Further, the call in experiment [16], in experiment [7], in [8] and in experiment [17] was inactive.
In the case of `O=c1c(O)c(-c2ccc(O)cc2O)oc2cc(O)cc(O)c12`, the Potency entry in experiment [14], in experiment [15], in experiment [3], in experiment [4], in experiment [5] and in experiment [19] was “inactive” throughout. Further, the Potency result in experiment [6], in experiment [10], in [11] and in experiment [12] was “inactive” in each case. Moreover, the compound was called inactive in experiment [7], in experiment [8] and in experiment [17]. The values for the Potency in experiment [18] and in experiment [13] were 2.38 µM (active) and 39.8 µM (active), respectively.
For `CN(C)CCCC1(c2ccc(F)cc2)OCc2cc(C#N)ccc21` (configuration not stated), the Potency result in experiment [15], in experiment [3], in [4], in experiment [5], in experiment [19] and in experiment [6] was “inactive” in each case. Also, the Potency result in [10], in experiment [11], in [12], in experiment [18] and in experiment [13] was “inactive” in each case. Also, the outcome in [16], in experiment [7], in experiment [8] and in experiment [17] was inactive.
As to `CNC[C@H](O)c1ccc(O)c(O)c1`, the Potency entry in experiment [14], in [15], in [3], in experiment [4], in [6] and in experiment [10] was “inactive” each time. Further, the Potency entry in experiment [11] and in experiment [13] was “inactive” each time. Also, the Potency in experiment [5] is 26.1 µM (active); in experiment [18], 10.6 µM (active). Further, the compound was classed as inactive in [16], in experiment [7] and in experiment [17].

(Values after PubChem BioAssay (NCATS).)
